We go through 25 compounds from PubChem BioAssay (EPA / NIEHS).

The target in assay [1] is rat Thyrotropin Releasing Hormone Receptor (TRH), Trhr (gene 25570) (UniProt Q01717). As to the kind of experiment: NVS_GPCR_rTRH: NovaScreen (NVS) G Protein-Coupled Receptor Assay for rat Thyrotropin Releasing Hormone Receptor (TRH) (AID 2283329).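 Also: hit means lower bound tracer signal versus DMSO baseline.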 The method in brief:
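Rat forebrain membrane prep, radioligand displacement, filter scintillation readout at 4 h. Single conc 25 uM, duplicate; actives retested as concentration series. DMSO = negative control/baseline.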

For assay [2], the target named is rat Oxytocin Receptor (OXT), Oxtr (gene 25342) (UniProt P70536). As to the kind of experiment: NVS_GPCR_rOXT: NovaScreen (NVS) G Protein-Coupled Receptor Assay for rat Oxytocin Receptor (OXT) (AID 2283330). The method in brief:
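Binding to rat uterine membrane receptor was followed by scintillation counting of filter-trapped radioligand after 1 h. A 25 uM duplicate single-point screen preceded concentration series with a top of 50 uM. Signal loss was analysed relative to DMSO.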

In assay [3] the target is human Androgen Receptor (AR), AR (gene 367) (UniProt P10275). As to the kind of experiment: NVS_NR_hAR: NovaScreen (NVS) Nuclear Receptor Binding Assay for human Androgen Receptor (AR) (AID 2283332). Put shortly:
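Radioligand competitive binding, scintillation read-out, in cell-free extract from LnCAP, measured 20 h after dosing. Screened first in duplicate at 25 uM, then concentration series for actives; activity fitted against DMSO.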

In assay [4] the target is rat Gamma-Aminobutyric Acid Type A Receptor, Non-Selective (GABAR-NonSelective), Gabra1 (gene 29705) (UniProt P62813). As to the kind of experiment: NVS_LGIC_rGABAR_NonSelective: NovaScreen (NVS) Ligand-Gated Ion Channel Assay for rat Gamma-Aminobutyric Acid Type A Receptor, Non-Selective (GABAR-NonSelective) (AID 2283326). The method in brief:
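Compounds were first screened in duplicate at 25 uM, with actives run as singleton concentration series (max 50 uM). Binding of a radioligand to rat whole-brain GABA-A preparation was measured by filtration and scintillation counting after 1 h, DMSO baseline.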

The target of assay [5] is human Constitutive Androstane Receptor (CAR), NR1I3 (gene 9970) (UniProt Q14994). As to the kind of experiment: NVS_NR_hCAR_Agonist: NovaScreen (NVS) Nuclear Receptor Binding Assay for human Constitutive Androstane Receptor Agonism (CAR) (AID 2283328). Put shortly:
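Actives from a 25 uM duplicate screen were retested in singleton concentration series to 50 uM max. Biochemical TR-FRET assay on extracted CAR protein measured 1 h post-dose, with signal increase over DMSO control.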

The target of assay [6] is Voltage-gated inwardly rectifying potassium channel KCNH2 (Homo sapiens) (UniProt Q12809). As to the kind of experiment: NVS_IC_hKhERGCh: NovaScreen (NVS) Ion Channel Assay for human Potassium Channel ERG (KhERGCh) (AID 2283333). Put shortly: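 Membranes from CHO cells expressing human ERG; displacement of radioligand measured by filtration and scintillation after 0.75 h. Single-concentration duplicate screen at 25 uM, then concentration-response for actives; DMSO baseline.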
Voltage-gated inwardly rectifying potassium channel KCNH2 (Homo sapiens), sequence (Q12809 whole entry, looked up): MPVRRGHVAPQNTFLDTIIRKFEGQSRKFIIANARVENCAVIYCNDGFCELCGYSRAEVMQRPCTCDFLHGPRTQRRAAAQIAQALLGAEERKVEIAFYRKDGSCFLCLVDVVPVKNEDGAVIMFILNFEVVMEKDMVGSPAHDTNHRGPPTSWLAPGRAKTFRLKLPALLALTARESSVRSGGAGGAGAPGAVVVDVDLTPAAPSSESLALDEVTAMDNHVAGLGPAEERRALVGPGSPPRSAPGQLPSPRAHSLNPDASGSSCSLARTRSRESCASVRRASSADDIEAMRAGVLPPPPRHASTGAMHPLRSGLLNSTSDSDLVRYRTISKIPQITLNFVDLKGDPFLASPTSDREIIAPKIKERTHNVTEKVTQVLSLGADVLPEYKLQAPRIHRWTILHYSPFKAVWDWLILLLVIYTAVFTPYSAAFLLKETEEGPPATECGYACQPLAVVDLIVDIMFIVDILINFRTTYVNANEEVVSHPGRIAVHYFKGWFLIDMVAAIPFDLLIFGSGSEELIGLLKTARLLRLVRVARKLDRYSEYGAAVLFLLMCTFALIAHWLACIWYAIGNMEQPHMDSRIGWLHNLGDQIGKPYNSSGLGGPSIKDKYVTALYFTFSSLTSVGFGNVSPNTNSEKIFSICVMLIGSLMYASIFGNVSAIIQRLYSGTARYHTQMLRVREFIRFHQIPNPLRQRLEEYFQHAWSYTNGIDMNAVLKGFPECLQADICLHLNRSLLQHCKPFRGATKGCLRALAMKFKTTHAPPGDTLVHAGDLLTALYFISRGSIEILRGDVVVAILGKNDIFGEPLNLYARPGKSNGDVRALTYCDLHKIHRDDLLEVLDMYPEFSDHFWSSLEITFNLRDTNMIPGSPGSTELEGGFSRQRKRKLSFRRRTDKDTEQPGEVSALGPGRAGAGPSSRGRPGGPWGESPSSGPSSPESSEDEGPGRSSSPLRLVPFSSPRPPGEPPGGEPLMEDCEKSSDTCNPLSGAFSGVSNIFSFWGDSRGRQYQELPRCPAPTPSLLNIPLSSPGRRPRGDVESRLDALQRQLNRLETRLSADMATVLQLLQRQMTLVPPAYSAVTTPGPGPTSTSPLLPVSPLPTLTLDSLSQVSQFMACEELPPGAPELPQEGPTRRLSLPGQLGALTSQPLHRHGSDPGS

Assay [7] in a line: NVS_IC_rCaBTZCHL: NovaScreen (NVS) Ion Channel Assay for Calcium Channel, Type L, Benzothiazepine Site (CaBTZCHL) (AID 2283337). The method in brief:
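Benzothiazepine-site binding was assessed in a tissue-derived, cell-free rat cortical membrane system. After 1.5 h exposure, radioactivity retained on filters was quantified by scintillation; positive and negative controls accompanied every plate.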

The target of assay [8] is bovine Gamma-Aminobutyric Acid Type A Receptor Agonist (GABAR Agonist), GABRA1 (gene 780973) (UniProt P08219). As to the kind of experiment: NVS_LGIC_bGABAR_Agonist: NovaScreen (NVS) Ligand-Gated Ion Channel Assay for bovine Gamma-Aminobutyric Acid Type A Receptor Agonist (GABAR Agonist) (AID 2283338). Put shortly: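 Radioligand binding to bovine cerebellar membranes in agonist format, read by filter-based scintillation counting after 1 h. Primary screen in duplicate at 25 uM, with actives followed in concentration series. Gain of signal versus DMSO.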
bovine Gamma-Aminobutyric Acid Type A Receptor Agonist (GABAR Agonist), GABRA1 (gene 780973), sequence (P08219 whole entry, looked up): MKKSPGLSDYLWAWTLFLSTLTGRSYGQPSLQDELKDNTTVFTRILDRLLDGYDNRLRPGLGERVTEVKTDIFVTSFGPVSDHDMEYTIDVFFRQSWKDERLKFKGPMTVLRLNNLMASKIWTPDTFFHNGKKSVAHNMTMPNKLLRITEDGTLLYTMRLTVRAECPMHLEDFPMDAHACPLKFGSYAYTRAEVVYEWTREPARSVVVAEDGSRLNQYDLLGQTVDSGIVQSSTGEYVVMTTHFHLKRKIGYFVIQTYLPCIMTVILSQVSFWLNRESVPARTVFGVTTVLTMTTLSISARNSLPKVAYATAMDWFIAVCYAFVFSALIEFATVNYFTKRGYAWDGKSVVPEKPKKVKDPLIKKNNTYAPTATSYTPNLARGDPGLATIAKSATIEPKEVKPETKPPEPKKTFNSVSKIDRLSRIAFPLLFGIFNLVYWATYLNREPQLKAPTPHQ

For assay [9], the target named is human Peripheral-type Benzodiazepine Receptor (PBR), TSPO (gene 706) (UniProt P30536). As to the kind of experiment: NVS_MP_hPBR: NovaScreen (NVS) Membrane Protein Assay for human Peripheral-type Benzodiazepine Receptor (PBR) (AID 2283331).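 Also: hits reduce radioligand binding relative to DMSO baseline.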 The method in brief: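 Cell-free binding to human colonic membrane preparations measured by filter-based scintillation counting after 1 h. Compounds first run at 25 uM in duplicate, then concentration series for actives; signal loss against DMSO baseline.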
human Peripheral-type Benzodiazepine Receptor (PBR), TSPO (gene 706), sequence (P30536 whole entry, looked up): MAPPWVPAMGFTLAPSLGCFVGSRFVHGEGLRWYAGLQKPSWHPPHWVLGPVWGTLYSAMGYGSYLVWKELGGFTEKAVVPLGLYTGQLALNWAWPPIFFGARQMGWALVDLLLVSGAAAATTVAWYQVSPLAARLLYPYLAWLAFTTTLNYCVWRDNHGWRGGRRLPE

Where “and” joins values, the source holds several entries; their conditions need not be identical. Identical values can stand only once. Records with an inconclusive call do not appear. Calls of active or inactive are those of the source. The calls were made as follows: active = hit-call score of the fitted dose curve at least 0.9, where 1 is the maximum; inconclusive = response in the unintended direction; inactive = score below 0.9.

rat Thyrotropin Releasing Hormone Receptor (TRH), Trhr (gene 25570), sequence (Q01717 whole entry, looked up): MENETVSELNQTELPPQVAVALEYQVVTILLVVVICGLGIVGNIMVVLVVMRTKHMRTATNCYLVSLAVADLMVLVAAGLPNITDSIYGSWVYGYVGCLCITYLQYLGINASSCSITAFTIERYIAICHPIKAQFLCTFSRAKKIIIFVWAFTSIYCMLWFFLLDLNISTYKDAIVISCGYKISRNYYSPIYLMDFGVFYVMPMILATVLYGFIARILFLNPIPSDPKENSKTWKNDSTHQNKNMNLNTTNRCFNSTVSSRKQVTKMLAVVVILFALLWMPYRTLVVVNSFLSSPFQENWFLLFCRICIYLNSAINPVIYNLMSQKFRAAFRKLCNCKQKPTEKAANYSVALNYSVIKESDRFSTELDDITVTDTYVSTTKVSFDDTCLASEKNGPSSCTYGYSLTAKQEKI
human Constitutive Androstane Receptor (CAR), NR1I3 (gene 9970), sequence (Q14994 whole entry, looked up): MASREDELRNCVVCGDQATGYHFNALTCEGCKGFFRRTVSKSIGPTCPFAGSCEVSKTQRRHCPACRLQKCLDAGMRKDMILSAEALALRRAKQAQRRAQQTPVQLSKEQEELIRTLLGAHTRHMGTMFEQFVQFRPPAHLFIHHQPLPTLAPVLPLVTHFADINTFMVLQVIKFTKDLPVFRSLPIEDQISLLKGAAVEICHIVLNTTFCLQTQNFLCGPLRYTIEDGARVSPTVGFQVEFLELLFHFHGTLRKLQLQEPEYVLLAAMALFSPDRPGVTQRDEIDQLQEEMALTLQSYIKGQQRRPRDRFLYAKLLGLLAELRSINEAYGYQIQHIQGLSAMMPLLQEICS
rat Oxytocin Receptor (OXT), Oxtr (gene 25342), sequence (P70536 whole entry, looked up): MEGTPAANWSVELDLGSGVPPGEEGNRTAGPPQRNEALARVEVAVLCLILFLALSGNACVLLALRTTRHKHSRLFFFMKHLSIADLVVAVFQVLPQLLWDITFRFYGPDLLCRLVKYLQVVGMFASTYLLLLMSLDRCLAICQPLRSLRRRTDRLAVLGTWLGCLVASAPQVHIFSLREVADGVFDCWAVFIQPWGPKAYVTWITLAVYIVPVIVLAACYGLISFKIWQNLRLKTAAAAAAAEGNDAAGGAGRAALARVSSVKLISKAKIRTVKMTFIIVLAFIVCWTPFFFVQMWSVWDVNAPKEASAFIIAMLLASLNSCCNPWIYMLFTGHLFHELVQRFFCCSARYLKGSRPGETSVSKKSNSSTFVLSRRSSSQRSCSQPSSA
human Androgen Receptor (AR), AR (gene 367), sequence (P10275 whole entry, looked up): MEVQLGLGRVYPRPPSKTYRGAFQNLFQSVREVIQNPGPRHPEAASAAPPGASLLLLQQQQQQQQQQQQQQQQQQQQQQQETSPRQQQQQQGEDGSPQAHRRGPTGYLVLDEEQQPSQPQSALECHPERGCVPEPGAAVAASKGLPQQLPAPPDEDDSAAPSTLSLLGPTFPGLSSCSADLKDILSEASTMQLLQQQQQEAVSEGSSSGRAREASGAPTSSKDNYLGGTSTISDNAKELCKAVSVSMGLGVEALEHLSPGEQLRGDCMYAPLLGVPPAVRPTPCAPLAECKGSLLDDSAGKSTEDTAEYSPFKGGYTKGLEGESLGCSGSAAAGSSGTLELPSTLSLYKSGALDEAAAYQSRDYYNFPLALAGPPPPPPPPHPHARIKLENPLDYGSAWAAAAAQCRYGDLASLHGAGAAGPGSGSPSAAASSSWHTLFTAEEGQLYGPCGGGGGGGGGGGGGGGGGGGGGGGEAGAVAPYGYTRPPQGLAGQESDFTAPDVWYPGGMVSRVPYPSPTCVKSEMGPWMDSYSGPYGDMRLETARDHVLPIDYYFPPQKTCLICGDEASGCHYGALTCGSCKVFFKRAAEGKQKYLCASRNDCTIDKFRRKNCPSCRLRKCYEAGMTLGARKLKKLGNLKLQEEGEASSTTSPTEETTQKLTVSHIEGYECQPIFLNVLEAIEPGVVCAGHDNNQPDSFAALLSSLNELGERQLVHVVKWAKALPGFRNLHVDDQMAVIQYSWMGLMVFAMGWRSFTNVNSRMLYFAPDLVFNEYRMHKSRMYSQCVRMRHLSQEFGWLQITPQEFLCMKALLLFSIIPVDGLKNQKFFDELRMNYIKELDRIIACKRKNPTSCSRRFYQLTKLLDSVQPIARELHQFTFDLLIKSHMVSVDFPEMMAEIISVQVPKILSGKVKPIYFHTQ
rat Gamma-Aminobutyric Acid Type A Receptor, Non-Selective (GABAR-NonSelective), Gabra1 (gene 29705), sequence (P62813 whole entry, looked up): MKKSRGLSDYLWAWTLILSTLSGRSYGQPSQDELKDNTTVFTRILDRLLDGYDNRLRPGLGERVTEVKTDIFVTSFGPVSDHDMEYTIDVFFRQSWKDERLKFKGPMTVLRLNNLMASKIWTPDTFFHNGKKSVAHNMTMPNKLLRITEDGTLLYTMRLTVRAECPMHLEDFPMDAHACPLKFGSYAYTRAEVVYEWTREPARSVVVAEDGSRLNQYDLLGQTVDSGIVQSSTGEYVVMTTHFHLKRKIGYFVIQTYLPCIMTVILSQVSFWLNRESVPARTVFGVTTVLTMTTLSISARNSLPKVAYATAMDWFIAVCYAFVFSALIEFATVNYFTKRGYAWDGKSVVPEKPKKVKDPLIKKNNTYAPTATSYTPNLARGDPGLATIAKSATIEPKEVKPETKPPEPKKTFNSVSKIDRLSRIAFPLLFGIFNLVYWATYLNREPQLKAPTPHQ

As to `COc1ccc(C=O)cc1`, in [1], the result was inactive.

Turning to `C[C@]12CC[C@H](O)CC1=CC[C@@H]1[C@@H]2CC[C@]2(C)C(=O)CC[C@@H]12`, the result in assay [1] was inactive.

Turning to `CC(=O)[O][Hg][c]1ccccc1`, the half-maximal activity concentration (AC50) was 15.7 µM (active) in assay [2] and 16.9 µM (active) in assay [3]. As to `CC(C)c1cccc(C(C)C)c1O`, the call in assay [1] was inactive.

Consider `CCOP(=S)(OCC)Oc1nc(Cl)c(Cl)cc1Cl`, for which the concentration at half-maximal activity (AC50) in [4] was 9.12 µM (active). Further, the outcome in assay [5] was inactive. Take `Cl/C=C/Cl`: in assay [1], the outcome was inactive. The same measure, in the same setting: the entry for `ClCC(Cl)CCl` is “inactive”.

With `C=C(C)C(=O)[O][Sn]([CH2]CCC)([CH2]CCC)[CH2]CCC`, the AC50 in [1] is 20.3 µM (active); in [7], 12.8 µM (active). Besides, the outcome in assay [6] and in [8] was inactive. For the compound `O=[N+]([O-])c1ccc(O)c([N+](=O)[O-])c1`, the compound was classed as inactive in assay [1].

In the case of `Cc1ccccc1C(=O)Nc1cccc(OC(C)C)c1`, the compound was classed as inactive in assay [1]. In addition, the AC50 in assay [9] is 1.12 µM (active). For `COP(=O)(OC)O/C(=C\Cl)c1cc(Cl)c(Cl)cc1Cl`, in that order: “inactive” and 0.401 µM (active). Take `CCCCCCCCC(=O)NCc1ccc(O)c(OC)c1`: the concentration at half-maximal activity (AC50) in assay [9] is 4.12 µM (active). As to `CC(C)C1CCC(Cc2ccc(Cl)cc2)C1(O)Cn1cncn1` (centres undefined), the result in [1] was inactive. As for `Cc1ccc2ccccc2c1C`, the call in assay [1] was inactive. `O=C1C2(Cl)C3(Cl)C4(Cl)C(Cl)(Cl)C5(Cl)C3(Cl)C1(Cl)C5(Cl)C24Cl` (centres undefined): the compound was called inactive in assay [5]. In the case of `Oc1cccc2cccnc12`, the outcome in assay [1] was inactive.

For `O=c1[nH]c(=O)[nH]c(=O)[nH]1`, in [1], the call was inactive. `COC(=O)c1sccc1S(=O)(=O)NC(=O)Nc1nc(C)nc(OC)n1`: the call in assay [1] was inactive.

`O=C(OC1CCCCC1)c1ccccc1C(=O)OC1CCCCC1`: the compound was classed as inactive in assay [1]. In assay [9], the AC50 is 3.21 µM (active) and 6.79 µM (active). `C1CCC(NC2CCCCC2)CC1`: in [1], the result was inactive. The same measure, in the same setting: the entry for `Clc1nc(Cl)nc(Cl)n1` is “inactive”.

Consider `C[C@H]1CCCC(=O)CCC/C=C/c2cc(O)cc(O)c2C(=O)O1`, for which the outcome in assay [1] was inactive. Further, the AC50 in assay [9] is 1.66 µM (active). As to `Nc1ccc(-c2ccc(N)c(Cl)c2)cc1Cl`, the AC50 in [9] was 9.91 µM (active). For the compound `O=C(O)C(Cl)(Cl)Cl`, the outcome in [6] was inactive.

For `CCN1CCC2(CC1)COc1cc3c(cc12)N(C(=O)c1ccc(-c2ccc(-c4nnc(C)o4)cc2C)cc1)CC3`, in assay [6], the result was inactive.

Broadly, the AC50 is the midpoint of the concentration-response curve, whichever way the signal moves.
